# Source: PubChem BioAssay (NCI)
# The panel holds about 79,000 compounds, 15% with a hit somewhere; the sample as a whole holds those more often. A number with no mark means an inactive call. Activity calls are given as the source filed them. Cut-off read from the data, not from the text of the source: active = growth inhibition above about 70%; inactive = the rest.
# Tests used:
# [1] = NCI Yeast Anticancer Drug Screen. Data for the rad52 strain (AID 147);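 note: 0% = growth of vehicle-treated control cultures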; details: S. cerevisiae rad52 mutant growth inhibition, hits give high values
# Method in brief: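 The repair-mutant yeast strain was incubated with compounds, then growth was read and inhibition derived relative to vehicle.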
# [2] = NCI Yeast Anticancer Drug Screen. Data for the wt1 strain (AID 149);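 note: 0% = growth of vehicle-treated wt1 cultures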; details: S. cerevisiae wt1 strain (SPY 50644) growth inhibition, hits give high values
# Method in brief: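 Yeast wt1 strain exposed to compounds; growth inhibition measured relative to vehicle-treated controls.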
# [3] = NCI Yeast Anticancer Drug Screen. Data for the rad50EPP+ strain (AID 151);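 note: 0% = growth of vehicle-treated control cultures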; details: S. cerevisiae rad50 mutant strain, hits give high values
# Method in brief: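 Vehicle-normalised growth inhibition; rad50EPP+ yeast strain, altered in DNA damage repair, compound-treated.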
# [4] = NCI Yeast Anticancer Drug Screen. Data for the mgt1 strain (AID 153); details: S. cerevisiae mgt1 mutant growth inhibition, hits give high values
# Method in brief: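 Vehicle-normalized growth inhibition is determined in mgt1 yeast, a strain selected for a defined alteration in DNA repair or cell cycle control.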
# [5] = NCI Yeast Anticancer Drug Screen. Data for the rad50 strain (AID 155);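 note: 0% = growth of vehicle-only cultures of the same strain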; details: S. cerevisiae rad50 strain growth inhibition, hits give high values
# Method in brief: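 Yeast carrying a defined DNA repair defect were exposed to test compounds, and growth was compared with vehicle-treated controls to give percent inhibition.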
# [6] = NCI Yeast Anticancer Drug Screen. Data for the mec2-1 strain (AID 157); details: S. cerevisiae mec2-1 strain, hits give high values
# Method in brief: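 Mutant yeast (mec2-1) grown with compound; growth inhibition relative to vehicle control reported.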
# [7] = NCI Yeast Anticancer Drug Screen. Data for the sgs1 mgt1 strain (AID 161);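 note: 0% = growth of cultures given vehicle only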; details: S. cerevisiae sgs1 mgt1 strain, hits give high values
# Method in brief: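 This yeast growth screen uses a strain with defined DNA-repair lesions; compound-treated growth is compared with vehicle-treated growth.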
# [8] = NCI Yeast Anticancer Drug Screen. Data for the CLN2oe strain (AID 163);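 note: 0% = growth of vehicle-only control cultures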; details: S. cerevisiae CLN2oe strain, hits give high values
# Method in brief: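 Compounds are applied to yeast harbouring a defined cell-cycle control change; reduced growth compared with vehicle-treated controls gives the value.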
# [9] = NCI Yeast Anticancer Drug Screen. Data for the bub3 strain (AID 167); details: S. cerevisiae bub3 mutant strain, hits give high values
# Method in brief: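 Compounds were applied to a genetically altered yeast strain carrying a cell-cycle control defect. Growth inhibition was scored against vehicle-treated controls.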
# [10] = NCI Yeast Anticancer Drug Screen. Data for the wt2 strain (AID 169);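 note: 0% = growth of vehicle-treated yeast cultures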; details: S. cerevisiae wt2 strain growth inhibition, hits give high values
# Method in brief: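 Against vehicle-treated controls, the growth of yeast exposed to each compound was compared, and the inhibition was recorded.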
# [11] = NCI Yeast Anticancer Drug Screen. Data for the mlh1 strain (AID 171);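 note: 0% = growth of vehicle-treated control cultures of the same strain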; details: S. cerevisiae mlh1 strain growth inhibition, hits give high values
# Method in brief: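 Measured: yeast growth. Reference: vehicle-treated controls. Organism: strain with a defined alteration affecting DNA damage repair or cell cycle control, treated with compound.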
# [12] = NCI Yeast Anticancer Drug Screen. Data for the sgs1 strain (AID 173);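 note: 0% = growth of vehicle-only control cultures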; details: S. cerevisiae sgs1 mutant, hits give high values
# Method in brief: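 Each compound was added to cultures of the altered yeast strain. Growth was recorded, and inhibition was derived by comparison with vehicle controls.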
# [13] = NCI Yeast Anticancer Drug Screen. Data for the mlh1 rad18 strain (AID 175); details: S. cerevisiae mlh1 rad18 strain growth inhibition, hits give high values
# Method in brief: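 Genetically defined yeast (DNA repair-deficient) exposed to compounds; growth inhibition determined relative to vehicle.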
# [14] = NCI Yeast Anticancer Drug Screen. Data for the rad18 strain (AID 177); details: S. cerevisiae rad18 mutant growth inhibition, hits give high values
# Method in brief: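 Vehicle-treated cultures served as the baseline for scoring compound-induced growth inhibition in DNA-repair-mutant yeast.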
# [15] = NCI Yeast Anticancer Drug Screen. Data for the cln2 rad14 strain (AID 165);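 note: 0% = growth equal to vehicle treated cultures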; details: S. cerevisiae cln2 rad14 strain, hits give high values
# Method in brief: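 Readout is yeast growth inhibition versus vehicle-treated controls, using a strain with cln2 and rad14 alterations exposed to compound.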
# [16] = at 5.0 µM (retest, dose inferred, filed as 0.5)
# [17] = at 50.0 µM (retest, dose inferred, filed as 5.0)
compound,measurement,setting,value
c1ccc2c(c1)sc1c3cnccc3ccc21,growth inhibition,[1]; at 1.2 µM,11%
same,growth inhibition,[1]; at 3.7 µM,41%
same,growth inhibition,[1]; at 11.0 µM,62%
same,growth inhibition,[1]; at 33.0 µM,84% (active)
same,growth inhibition,[1]; at 100.0 µM,86% (active)
same,growth inhibition,[2]; at 1.2 µM,-1%
same,growth inhibition,[2]; at 3.7 µM,14%
same,growth inhibition,[2]; at 11.0 µM,23%
same,growth inhibition,[2]; at 33.0 µM,22%
same,growth inhibition,[2]; at 100.0 µM,23%
same,growth inhibition,[3]; at 1.2 µM,36%
same,growth inhibition,[3]; at 3.7 µM,46%
same,growth inhibition,[3]; at 11.0 µM,55%
same,growth inhibition,[3]; at 33.0 µM,73% (active)
same,growth inhibition,[3]; at 100.0 µM,65%
same,growth inhibition,[4]; at 1.2 µM,1%
same,growth inhibition,[4]; at 3.7 µM,-1%
same,growth inhibition,[4]; at 11.0 µM,0%
same,growth inhibition,[4]; at 33.0 µM,-3%
same,growth inhibition,[4]; at 100.0 µM,3%
same,growth inhibition,[5]; at 1.2 µM,12%
same,growth inhibition,[5]; at 3.7 µM,36%
same,growth inhibition,[5]; [16],35%
same,growth inhibition,[5]; at 11.0 µM,64%
same,growth inhibition,[5]; at 33.0 µM,74% (active)
same,growth inhibition,[5]; [17],74% (active)
same,growth inhibition,[5]; at 50.0 µM,94.3% (active)
same,growth inhibition,[5]; at 100.0 µM,73% (active)
same,growth inhibition,[6]; at 1.2 µM,4%
same,growth inhibition,[6]; at 3.7 µM,2%
same,growth inhibition,[6]; [16],-34%
same,growth inhibition,[6]; at 11.0 µM,3%
same,growth inhibition,[6]; at 33.0 µM,8%
same,growth inhibition,[6]; [17],-20%
same,growth inhibition,[6]; at 50.0 µM,47.4%
same,growth inhibition,[6]; at 100.0 µM,12%
same,growth inhibition,[7]; [16],-55%
same,growth inhibition,[7]; [17],-34%
same,growth inhibition,[7]; at 50.0 µM,23.6%
same,growth inhibition,[8]; at 1.2 µM,4%
same,growth inhibition,[8]; at 3.7 µM,8%
same,growth inhibition,[8]; at 11.0 µM,1%
same,growth inhibition,[8]; at 33.0 µM,5%
same,growth inhibition,[8]; at 100.0 µM,8%
same,growth inhibition,[9]; at 1.2 µM,13%
same,growth inhibition,[9]; at 3.7 µM,15%
same,growth inhibition,[9]; [16],-35%
same,growth inhibition,[9]; at 11.0 µM,24%
same,growth inhibition,[9]; at 33.0 µM,34%
same,growth inhibition,[9]; [17],-8%
same,growth inhibition,[9]; at 50.0 µM,44.9%
same,growth inhibition,[9]; at 100.0 µM,39%
same,growth inhibition,[10]; at 1.2 µM,8%
same,growth inhibition,[10]; at 3.7 µM,14%
same,growth inhibition,[10]; at 11.0 µM,25%
same,growth inhibition,[10]; at 33.0 µM,36%
same,growth inhibition,[10]; at 100.0 µM,32%
same,growth inhibition,[11]; at 1.2 µM,-9%
same,growth inhibition,[11]; at 3.7 µM,-1%
same,growth inhibition,[11]; at 11.0 µM,2%
same,growth inhibition,[11]; at 33.0 µM,10%
same,growth inhibition,[11]; at 100.0 µM,9%
same,growth inhibition,[12]; at 1.2 µM,-8%
same,growth inhibition,[12]; at 3.7 µM,-10%
same,growth inhibition,[12]; at 11.0 µM,3%
same,growth inhibition,[12]; at 33.0 µM,9%
same,growth inhibition,[12]; at 100.0 µM,8%
same,growth inhibition,[13]; [16],-171%
same,growth inhibition,[13]; [17],-49%
same,growth inhibition,[13]; at 50.0 µM,45.5%
same,growth inhibition,[14]; at 1.2 µM,-8%
same,growth inhibition,[14]; at 3.7 µM,1%
same,growth inhibition,[14]; at 11.0 µM,-1%
same,growth inhibition,[14]; at 33.0 µM,-2%
same,growth inhibition,[14]; at 100.0 µM,13%
COc1ccc(/C=C2\NC(=S)N(/C=C3\C(=O)Oc4ccccc4C3=O)C2=O)cc1,growth inhibition,[1]; at 1.2 µM,-1%
same,growth inhibition,[1]; at 3.7 µM,-1%
same,growth inhibition,[1]; at 11.0 µM,3%
same,growth inhibition,[1]; at 33.0 µM,5%
same,growth inhibition,[1]; at 100.0 µM,21%
same,growth inhibition,[2]; at 1.2 µM,1%
same,growth inhibition,[2]; at 3.7 µM,1%
same,growth inhibition,[2]; at 11.0 µM,1%
same,growth inhibition,[2]; at 33.0 µM,4%
same,growth inhibition,[2]; at 100.0 µM,15%
same,growth inhibition,[3]; at 1.2 µM,-2%
same,growth inhibition,[3]; at 3.7 µM,-3%
same,growth inhibition,[3]; at 11.0 µM,-1%
same,growth inhibition,[3]; at 33.0 µM,-1%
same,growth inhibition,[3]; at 100.0 µM,-2%
same,growth inhibition,[4]; at 1.2 µM,-5%
same,growth inhibition,[4]; at 3.7 µM,-5%
same,growth inhibition,[4]; at 11.0 µM,-3%
same,growth inhibition,[4]; at 33.0 µM,-8%
same,growth inhibition,[4]; at 100.0 µM,28%
same,growth inhibition,[5]; at 1.2 µM,-4%
same,growth inhibition,[5]; at 3.7 µM,4%
same,growth inhibition,[5]; [16],3%
same,growth inhibition,[5]; at 11.0 µM,-17%
same,growth inhibition,[5]; at 33.0 µM,5%
same,growth inhibition,[5]; [17],24%
same,growth inhibition,[5]; at 50.0 µM,70.2% (active)
same,growth inhibition,[5]; at 100.0 µM,20%
same,growth inhibition,[6]; at 1.2 µM,0%
same,growth inhibition,[6]; at 3.7 µM,1%
same,growth inhibition,[6]; [16],-1%
same,growth inhibition,[6]; at 11.0 µM,3%
same,growth inhibition,[6]; at 33.0 µM,15%
same,growth inhibition,[6]; [17],1%
same,growth inhibition,[6]; at 50.0 µM,56.2%
same,growth inhibition,[6]; at 100.0 µM,24%
same,growth inhibition,[7]; [16],0%
same,growth inhibition,[7]; [17],8%
same,growth inhibition,[7]; at 50.0 µM,84.2% (active)
same,growth inhibition,[15]; [16],41%
same,growth inhibition,[15]; [17],26%
same,growth inhibition,[15]; at 50.0 µM,89.2% (active)
same,growth inhibition,[9]; at 1.2 µM,-3%
same,growth inhibition,[9]; at 3.7 µM,-2%
same,growth inhibition,[9]; [16],-5%
same,growth inhibition,[9]; at 11.0 µM,-2%
same,growth inhibition,[9]; at 33.0 µM,4%
same,growth inhibition,[9]; [17],4%
same,growth inhibition,[9]; at 50.0 µM,79.2% (active)
same,growth inhibition,[9]; at 100.0 µM,15%
same,growth inhibition,[10]; at 1.2 µM,-6%
same,growth inhibition,[10]; at 3.7 µM,-1%
same,growth inhibition,[10]; at 11.0 µM,-1%
same,growth inhibition,[10]; at 33.0 µM,5%
same,growth inhibition,[10]; at 100.0 µM,27%
same,growth inhibition,[11]; at 1.2 µM,-1%
same,growth inhibition,[11]; at 3.7 µM,1%
same,growth inhibition,[11]; at 11.0 µM,1%
same,growth inhibition,[11]; at 33.0 µM,9%
same,growth inhibition,[11]; at 100.0 µM,25%
same,growth inhibition,[13]; [16],4%
same,growth inhibition,[13]; [17],2%
same,growth inhibition,[13]; at 50.0 µM,72.8% (active)
same,growth inhibition,[14]; at 1.2 µM,-3%
same,growth inhibition,[14]; at 3.7 µM,-1%
same,growth inhibition,[14]; at 11.0 µM,1%
same,growth inhibition,[14]; at 33.0 µM,5%
same,growth inhibition,[14]; at 100.0 µM,14%
